Screening data as filed in PubChem BioAssay.
MARV entry inh – inhibitors of Marburg virus binding or cell entry. Marburg virus pseudotyped entry inhibition, cell reporter. Potency, µM (top dose mostly 37.8 µM), inactives show at the highest dose activity change, negative = inhibition, most hits filed as inhibitors. 1.8% of 300,000 active. AID 540276; calls by dose curve; tested in HEK293 cells; also: potency is read from the fitted curve at half-maximal effect; % is scaled to controls: 0 for no effect and ±100 for the full control effect
Lassa entry inh – Lassa virus entry inhibition; Lassa virus pseudotype entry inhibition, cell reporter; Potency, µM (doses to about 37.9 µM), for the others: at the top dose activity change, negative = inhibition, hits mostly inhibitors; 1.2% of 300,000 active; AID 540256; calls by dose curve; tested in HEK293 cells; also: potency is read from the fitted curve at half-maximal effect; % is scaled to controls: 0 for no effect and ±100 for the full control effect; nearly all actives have a fitted effect of over 50% in size
AMA1 RON2 block – disrupts binding of P. falciparum AMA1 to RON2 | Potency, µM (top dose mostly 58.2 µM), for inactives: at the highest dose activity change, negative = inhibition, usual class: inhibitors | AlphaScreen AMA1-biotinylated RON2 peptide binding | 0.2% of 360,000 active; active = well fitted inhibition curve with a large enough effect; inconclusive = small, poorly fitted or top-dose-only effect; inactive = no such curve, though single readings can be large or run the other way;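 also: potency is read from the fitted curve at half-maximal effect; 0% = vehicle wells and -100% = peptide control; nearly all actives have a fitted effect of over 45% in size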
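AMA1 (3D7) with his tag at 25 nM final met compounds first, then biotinylated RON2 peptide at 25 nM; detection used donor plus acceptor beads, 10 µg/mL apiece, read by AlphaScreen after 30 min at room temperature.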
Shiga toxin inh – inhibitors of Shiga toxin in Vero cells; 9.2% of 290,000 active; Vero cells, Shiga toxin protein synthesis inhibition reporter; inhibition, % at 38.7 µM; in the data active = inhibition mostly above about 28%, no sharp cut-off; inactive = mostly below about 43%; also: 0% is about no effect
Cycloheximide cs – counter-screen for Shiga toxin inhibitors: cycloheximide protein synthesis inhibition. cell reporter, cycloheximide protein synthesis inhibition counterscreen. max response, %. 12% of 300,000 active; in the data active = max response mostly above about 13%, no sharp cut-off; inactive = mostly below about 14%; also: read at 38.3 µM for the half of the compounds with a filed dose; 0% is about no effect
An asterisk follows results filed as active; ? = inconclusive; nt = no result given; + = active, no number; [ ] = another dose, or the depositor's remark. The full list was thinned out, with hits kept by preference.

SMILES	MARV entry inh	Lassa entry inh	AMA1 RON2 block	Shiga toxin inh	Cycloheximide cs
CC(CC(=O)Nc1nc2ccccc2[nH]1)n1ccnc1 (stereo not given)	4.9%	19.9%	27.6%	-17.4	12.9
CCS(=O)(=O)N1Cc2ccccc2CC1C(=O)NCCc1ccccc1 (stereo not given)	-6.2%[46.1 µM]	-1.5%[46.1 µM]	2.7%	22.0	19.0*
O=C(Nc1ccc(Cl)cc1)Nc1nnc(-c2ccncc2)s1	?	3.98µM*	0.3%	-7.9	-0.5
CC(=O)N1c2ccc(S(=O)(=O)N(C)CC(=O)Nc3ccccc3C)cc2CC1C (stereo not given)	9.5%[46.1 µM]	5.8%[46.1 µM]	0.0%	23.4	-4.2
O=C1c2ccccc2-c2onc3c(N4CCN(CCO)CC4)cc(N4CCN(C(=O)c5ccco5)CC4)c1c23	?	?	14.1µM*	-12.8	-5.0
COc1ccc2ccc3c(c2c1)N=CC1(O3)N(C)c2ccccc2C1(C)C (stereo not given)	?	0.3%	-13.9%	34.3*	10.1
CCOC(=O)c1c(NC(=S)Nc2ccc(OCC)cc2)sc2c1CCN(C)C2	?	16.4%	-3.3%	35.7	18.4*
Cc1ccc(NC(=O)C2CCCC2)c(Br)c1	14.4%[46.1 µM]	17.6%[46.1 µM]	5.6%	nt	nt
COc1ccc2nc(SCC(=O)NCc3ccccc3)[nH]c2c1	nt	nt	12.0%	-6.5	0.2
Cn1c(=O)c(C(=O)CN2CCCc3ccccc32)c(N)n(Cc2ccccc2)c1=O	-13.0%	0.7%	-2.1%	15.1	49.2*
CC(C)=CCN1C(=O)[C@@]2(CC(C)=CC[C@@H](COc3ccccc3)O2)c2ccccc21	3.3%[14.2 µM]	?	nt	nt	nt
O=C(O)c1ccccc1C(=O)Nc1nc(-c2ccc3ccccc3c2)cs1	nt	nt	-7.3%	65.9*	36.4*
CC(/C=C/c1cccc([N+](=O)[O-])c1)=N/NC(=O)c1cccnc1	-25.8%	-11.1%	46.0%[11.6 µM]	35.9	14.4
CSc1ccc(/C=N/Nc2cccc(C(=O)O)c2)cc1	?	0.891µM*	-4.0%	+	91.8*
CCOC(=O)Nc1nnc(-c2ccccc2OC)s1	17.6%	-2.5%	4.1%	32.8*	21.4*
O=C(CSc1nnc(NC2CCCCC2)s1)Nc1ccc2c(c1)C(=O)c1ccccc1C2=O	nt	nt	-1.3%	65.6*	42.3*
CCc1ccccc1NC(=O)CN1C(=O)COc2ccc(S(=O)(=O)N3CCCCCC3)cc21	nt	4.4%[46.1 µM]	nt	nt	nt
O=C(Nc1ccncc1)c1ccc(F)cc1	8.1%	-0.8%	12.0%	4.0	8.4
C[C@@H]1CN([C@@H](C)CO)C(=O)CCCn2nncc2CO[C@@H]1CN(C)S(=O)(=O)c1cccc(C#N)c1	nt	nt	4.8%	nt	nt
COc1ccc2cc(C(=O)c3ccccc3)c(=O)oc2c1	?	?	0.0%	93.7*	45.1*
CC(=O)Oc1ccc(C(=O)Nc2cccnc2)cc1	-4.1%	13.9%	-8.0%	20.9	-2.6
CC(C)N1C(=O)S/C(=C\c2ccc(-c3ccc(Cl)c(C(=O)O)c3)o2)C1=O	nt	nt	-13.3%	153.2*	76.0*
N[C@H](CP(=O)(O)O)C(=O)O	6.0%	nt	nt	nt	nt
C/C=C/C(=O)Nc1nnc(-c2ccccc2C)s1	nt	nt	-1.5%	4.0	6.1
Cc1ccc(C(=O)NCc2ccco2)cc1S(=O)(=O)Nc1cccc(C)c1C	20.6µM*	?	-5.4%	5.9	-1.4
SMILES	MARV entry inh	Lassa entry inh	AMA1 RON2 block	Shiga toxin inh	Cycloheximide cs
CN(C)c1ccc(C(=O)OCc2ccccc2)cc1	-0.5%	?	11.3%	50.8	35.1*
O=C(O)Cc1sc(-c2ccccc2)nc1-c1ccccc1	14.5%	16.4%	0.0%	-9.2	-3.1
OC[C@@H]1CN(Cc2cccc3ccccc23)C[C@H](n2cnc3c(NCc4ccco4)ncnc32)O1	nt	nt	-19.6%	nt	nt
CC(CNC(=O)c1cc(COc2c(F)cccc2F)on1)c1ccccc1 (stereo not given)	9.4%	?	13.8%	-6.1	16.4
O=C(NCCC1=CCCCC1)c1ccc(CN2CCOCC2)cc1	-11.3%	?	-27.5%	44.6*	40.0*
O=C(c1ccccc1)c1ccc(Oc2ncccn2)cc1	7.9%	-3.4%	6.8%	196.8	57.8*
Cc1cc(NC(=O)Cc2cccs2)no1	29.1%	0.0%	?	-11.1	1.0
COCC(=O)N/N=C\c1ccccc1OC/C=C/c1ccccc1	nt	nt	35.4%	-7.1	-0.6
O=C(COc1ccccc1)Nc1ccc(NC(=O)c2ccco2)cc1	3.0%[46.1 µM]	-0.8%[46.1 µM]	0.0%	17.0	9.6
Cc1ccc(NC(=O)c2cc(-c3ccco3)on2)cc1	?	1.0%	3.5%	132.7*	40.9*
CCOc1ccc(NC(=O)NCCCCc2ccccc2)cc1	nt	nt	-7.1%	13.2	-0.3
COc1ccc(OCc2cc(C(=O)N(C)Cc3cc(C4CC4)n[nH]3)no2)c(Cl)c1	nt	nt	8.7%	137.6*	40.3*
COc1ccc(-n2cc(CNCCN3CCOC3=O)c(-c3ccccc3Cl)n2)cc1	nt	nt	-9.1%	-3.8	-2.2
O=C(/C=C/c1ccccc1Cl)N(Cc1ccc(Cl)cc1)C1CCS(=O)(=O)C1 (stereo not given)	?	?	9.7%[11.6 µM]	-4.9	4.0
O=C(CCC1CCCCC1)Nc1ccccc1O	6.1%	?	-5.9%	106.7*	38.6*
Cc1cccc(Nc2ncc(NC(=O)c3cccc(F)c3)c(Nc3cccc(C)c3)n2)c1	?	-1.2%[46.1 µM]	nt	nt	nt
CC(=O)N(C)c1ccc(NC(=O)Nc2ccc(C)c(C)c2)cc1	?	-17.3%[46.1 µM]	7.9%	30.7	12.1*
N#C/C(=C\c1cccnc1)c1ccc(Br)cc1	nt	nt	-6.7%	43.7	47.3*
O=[N+]([O-])c1cccc(-c2csc(CS(=O)(=O)Cc3ccco3)n2)c1	nt	nt	-6.4%	9.7	15.9*
Nc1ccc(N=Nc2ccccc2)c2cccnc12	nt	nt	20µM*	89.9*	47.9*
COc1ccccc1CNC(=O)C(=O)NCC(c1ccc2c(c1)OCO2)N1CCOCC1 (stereo not given)	nt	20.8%[46.1 µM]	nt	nt	nt
COc1cccc(CN(C)C(=O)CN2C(=O)NC(c3ccccc3)(c3ccccc3)C2=O)c1	nt	nt	-8.8%	nt	nt
Cc1ccc(N2C(=O)N(CC(=O)Nc3cc(F)ccc3C)C(=O)C2C)cc1 (stereo not given)	14.9%	3.3%	27.7%	nt	nt
C/C(=N\NC(=O)c1cccc(O)c1)c1ccc(NC(=O)Cc2ccccc2)cc1	?	9.0%	-9.3%	69.3*	34.0*
Cc1ccc(-n2ncc3c(N4CCN(c5ccccc5)CC4)ncnc32)c(C)c1	-15.9%	?	4.4%	44.4	24.4*
SMILES	MARV entry inh	Lassa entry inh	AMA1 RON2 block	Shiga toxin inh	Cycloheximide cs
Cc1cc(-c2csc(Nc3ccccn3)n2)ccc1F	?	?	?	115.9*	42.4*
COc1ccc(/C=C/C(=O)N(C)C2CCCCC2)cc1Br	?	?	0.0%	78.0*	26.2*
Cc1ccc(C)c(NC(=O)c2cc([N+](=O)[O-])cc([N+](=O)[O-])c2)c1	-5.0%[46.1 µM]	0.1%[46.1 µM]	-1.5%	-9.3	-0.6
CCC(=O)N1CCc2cc(Br)cc(S(=O)(=O)N3CCC(C(=O)Nc4ccccc4CC)CC3)c21	-1.2%[46.1 µM]	15.1%[46.1 µM]	nt	nt	nt
O=C(NCc1ccco1)c1ccc(-c2ccc(Cl)cc2)o1	nt	nt	-5.0%	78.1*	36.9*
CCOc1ccc(N2CC(NC(=O)/C=C\c3ccc4c(c3)OCO4)CC2=O)cc1 (stereo not given)	nt	14.0%[46.1 µM]	nt	nt	nt
COc1ccc(-c2ccc(CN3C(C(C)C)C(=O)N(Cc4cn(CC5CCCCC5)nn4)CCS3(=O)=O)cc2)cc1OC (stereo not given)	?	nt	9.5%	nt	nt
Cc1ccc(C(=O)C=Cc2ccc3c(c2)OCO3)c(C)c1	nt	nt	-4.3%	nt	nt
CC(/C=N/NC(=O)c1c(Br)cnn1C)=C\c1ccccc1	1.7%	16.8%	-11.7%	47.0*	25.1*
O=C1N[C@@H](Cc2ccccc2)C(=O)N2[C@@H]1C[C@]1(Br)c3ccccc3N(S(=O)(=O)c3ccccc3)[C@H]21	nt	nt	-2.1%	nt	nt
